# Results filed as inconclusive are left out. Unmarked numbers belong to inactive results. Activity calls are given as the source filed them. Calls come from the whole dose curve; as a rule, active = well fitted curve in the direction sought with a large enough effect; inconclusive = small, poorly fitted or top-dose-only effect, or effect the other way, or another doubt; inactive = no such curve, though single readings can be large or run the other way.
# Assay: Secondary Assay for lipid storage modulators: HepG2 cell LDSA assay for probe SAR
# Conditions: HepG2 lipid droplet BODIPY, laser-scanning cytometry, 18-24 h; series mostly up to 46.1 µM; activity, negative = less lipid: at the top concentration
# Excerpt: NIH Molecular Libraries Probe Production Centers Network [MLPCN] NIH Chemical Genomics Center [NCGC] MLPCN Grant: 1 R03 MH085686-01 Assay Submitter (PI): Beller, Mathias; Max-Planck-Institut fur Biophysikalische Chemie NCGC Assay Overview: Storing lipids as a reservoir for energy or the anabolism of elementary metabolites is a common feature of probably all cells and is conserved from bacteria to humans. The universal cellular lipid storage organelle is the so-called lipid storage droplet (LD). Although ubiquitous, LDs share a simple structure composed of a hydrophobic core that harbors the storage lipids, which is shielded by a droplet-specific phospholipid monolayer to which proteins are attached. The current model of LD biogenesis involves an incorporation of the lipid core into the membrane leaflets of the endoplasmic reticulum (ER) followed by a subsequent budding-like maturation of a LD, which ultimately pinches off. Once released, LD volume can increase by localized lipogenesis or fusion of existing droplet. Storage lipids are re-mobilized enzymatically by lipase activity. Lipase regulation in the adipocyte is heavily studied and involves multiple components including catecholamine signaling, the LD-associated proteins Perilipin and comparative gene identification (CGI-58) and at least two lipases named hormone sensitive lipase (HSL) and adipocyte triglyceride lipase (ATGL). LD regulation outside of the adipocyte is poorly understood and only few components are known. However, there is an urgent need to learn more about ectopic fat depots as mislocalized storage of lipids, for example in the liver or muscle, is an eminent health problem associated with insulin resistance or the metabolic syndrome.
# NCGC Assay Protocol Summary: The assay was performed with HepG2 cells, using an oleic acid feeding protocol similar to the S3 assay. We dispensed 4 uL of cells to give 700 cells/well into Greiner bio-one 1,536-well plates (black walled, clear bottom). Triacsin C (Sigma-Aldrich T-4540), an inhibitor of long-chain fatty acyl CoA synthetase that blocks synthesis of triglycerides, was used as a positive control for lipid under-storage using a final concentration of 20 uM. The orexin antagonist, SB408124 - previously identified to stimulate lipid over-storage, was used as a positive control for lipid over-storage using a final concentration of 20 uM. A total of 23 nL of compound solution of different concentrations were transferred to the assay plates using a Kalypsys pin tool equipped with a 1,536-pin array containing 10-nL slotted pins (FP1S10, 0.457-mm diameter, 50.8 mm long; V&P Scientific). One microliter of oleic acid was added (400 uM final concentration), and the plate was lidded with stainless steel rubber gasket lined lids containing pinholes. After 18-24 h incubation at […] and 95% humidity, 4 uL of the dyes BODIPY 493/503 (Molecular Probes) and the Cell Tracker Red CMTPX dye (Molecular Probes) were added to the wells to stain lipid droplets and enumerate cell number, respectively. Fluorescence was detected by excitation of the fluorophores with a 488-nm laser on an Acumen Explorer (TTP Lab Tech). The total intensity in channel 2 (500-530 nm) reflected lipid droplet accumulation. Cells were detected using channel 3 (575-640 nm) with 5-um width and 100-um depth filters. The ratio of the number of objects in PMT channel 2 over the number of objects in PMT channel 3 was also calculated. Percent activity was computed relative to an internal control (100% inhibited lipid droplet deposition due to the presence of 20 uM Triacsin C), which was added to 32 wells/plate.
SMILES,"activity, negative = less lipid",Potency
CCOc1ccc(CCNC(=O)c2ccccn2)cc1OCC,48.1%,
CCOC(=O)C1CCN(C(=O)CNC(=O)Nc2ccccc2Cl)CC1,16.9%,
CCOc1ccc(CCNC(C)=O)cc1OCC,15.6%,
COc1ccc(CCNC(=O)c2cc3sccc3n2Cc2ccccc2)cc1OC,11.7%,
CCOc1ccc(CCNC(=O)c2cc3sccc3n2C)cc1OCC,,25 µM (active)
O=C(c1cc2sccc2n1Cc1ccccc1)N(CCc1ccc(O)c(O)c1)Cc1ccccc1,0%,
CC1(C)CCC(c2ccc(Cl)cc2)=C(CN2CCN(c3ccc(C(=O)NS(=O)(=O)c4ccc(N[C@H](CCN5CCOCC5)CSc5ccccc5)c(S(=O)(=O)C(F)(F)F)c4)cc3)CC2)C1,87%,
Cc1ccc(-c2cnc(SCC(=O)Nc3nccs3)n2Cc2ccco2)cc1,13%,
CCn1c(-c2ccc(C)cc2)cnc1SCC(=O)Nc1nc(C)cs1,-3.9%,
CCOc1ccc(CCNC(=O)c2cc3ccccc3n2C)cc1OCC,9.09%,
O=C(NC1CCCc2c1cnn2-c1ccc(F)cc1F)c1cnccn1 (stereo not given),10.3%,
CCOc1ccc(CCNC(=O)c2cc3ccccc3o2)cc1OCC,29.9%,
CCOc1ccc(CCNC(=O)c2ccc(C3(C(F)(F)F)N=N3)cc2)cc1OCC,36.4%,
CCOC(=O)C1CCN(C(=O)C2(NC(=O)Nc3ccccc3Cl)CCCCC2)CC1,28.6%,
CCOc1ccc(CCNC(=O)c2ccc3[nH]ccc3c2)cc1OCC,67.5%,
O=C(NC1CCCc2c1cnn2-c1ccc(F)cc1F)c1cccs1 (stereo not given),-28.1%,
COc1ccc(-c2cnc(SCC(=O)Nc3nc(C)cs3)n2Cc2ccco2)cc1,20.8%,
CCOc1ccc(CCNC(=O)c2csc(Br)n2)cc1OCC,-2.6% [at 38.8 µM],
CCOc1ccc(CCNC(=O)c2cc3sccc3n2Cc2ccc(OC(F)F)cc2)cc1OCC,-20.8%,
O=C(O)c1cccc(-c2noc(-c3ccccc3F)n2)c1,9.09%,

SMILES,"activity, negative = less lipid",Potency
CCOc1ccc(CCNC(=O)C2=C(C)OCCO2)cc1OCC,13%,
CCOc1ccc(CCNC(=O)C2(c3ccccc3)CC2)cc1OCC,-5.19%,
O=C(NC1CCCc2c1cnn2-c1ccc(F)cc1F)C1CCCCN1 (stereo not given),-13.5%,
O=C(NC1CCCc2c1cnn2-c1ccc(F)cc1F)C1CCCCC1 (stereo not given),8.73%,
O=C(NC1CCCc2c1cnn2-c1ccccc1F)c1cccc2nccnc12 (stereo not given),0%,
O=C(NC1CCCc2c1cnn2-c1ccc(F)cc1F)c1ccc2cc[nH]c2c1 (stereo not given),10.4%,
CCOc1ccc(CCNC(=O)c2cc3c(s2)CCC3)cc1OCC,58.4%,
COc1nc(-c2ccc3c(c2)OCO3)n(-c2ccc(NC(=O)CSc3ccccc3)cc2)n1,5.19%,
CCOc1ccc(CCNC(=O)c2cc3sccc3[nH]2)cc1OCC,15.8%,
CCOc1ccc(CCNC(=O)c2ccc3ccccc3n2)cc1OCC,61% [at 38.8 µM],
CCOc1ccc(CCNC(=O)c2cc3sccc3n2CC=C(C)C)cc1OCC,-19.5%,
CCOc1ccc(NC(=O)NC2(C(=O)N3CCCCC3)CCCCC2)cc1,-9.09%,
C[C@@H](NCCCc1cccc(C(F)(F)F)c1)c1cccc2ccccc12,-13%,
Cc1cc(SCc2sc(-c3ccc(C(F)(F)F)cc3)nc2C)ccc1OCC(=O)O,1.3%,
CCOC(=O)C1CCN(C(=O)C2(NC(=O)NCc3ccccc3)CCCCC2)CC1,-15.6%,
O=C(NC1CCCc2c1cnn2-c1ccc(F)cc1F)C1CC1 (stereo not given),-7.14%,
COc1ccc(CCNC(=O)c2cc3sccc3n2Cc2ccc(Cl)cc2)cc1OC,-24.7%,
O=C(NC1CCCc2c1cnn2-c1ccc(F)cc1F)c1cnon1 (stereo not given),-15.8%,
O=C(Cc1ccccc1)NC1CCCc2c1cnn2-c1ccc(F)cc1F (stereo not given),5.04%,
CCOc1ccc(CCNC(=O)c2cc3sccc3n2CC)cc1OCC,,11.2 µM (active)
